From PubChem BioAssay
This is one part of a sample in which hits are shown more often than they occur.
MITF inhib: inhibitors of MITF, primary screen, MITF inhibitor project, cell-based, luminescence; TRPM1 promoter luciferase, 24 h; inhibition, % (test concentration not listed); actives 0.28% (n = 37,000); in the data active means inhibition above about 85%; inconclusive means no clear call, values can overlap the other calls; inactive means below about 68%;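 further: human melanocyte line stably carrying TRPM1 promoter luciferase reporter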
PD-1 reverse act: activators reversing PD-1 mediated T-cell inhibition, primary screen, luminescence, primary human CD4 T cells, PD-L1 beads; CellTiter-Glo 96 h; 29,000 tested, under 10 active; AID 2316, 2010; activation, % (concentration not given with the values); call rule not given here
NOMO-1 viab: NOMO-1 AML cell viability reduction, primary screen, STK33 inhibitor project, CellTiter-Glo luminescence; NOMO-1 AML viability, 72 h; inhibition, % (no concentration beside the values); actives 7.5% (n = 37,000); AID 2330, 2010; in the data active means inhibition above about 80%; inconclusive means no clear call, values can overlap the other calls
ROS inducer: ROS inducers in U2OS cancer cells, primary screen, cell-based, H2DCF-DA fluorescence; U2OS ROS induction; ROS induction (% of piperlongumine), % at 10 µM; actives 2% (n = 46,000); AID 624156, 2012; in the data active means ROS induction above about 79%, passing the limit was not always enough; inconclusive means no clear call, values can overlap the other calls
YB-1 expr inh: inhibitors of YB-1 gene expression, primary screen, cell-based, fluorescence | U2OS, qRT-PCR YB-1 vs CDIP delta delta Cp, 16 h; hits give high values; zero = DMSO, each unit about twofold | delta delta Cp (YB-1 minus CDIP) (no concentration beside the values) | actives 0.37% (n = 30,000);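 active means delta delta Cp rounded down to an integer at or above 3, about 3 SD of DMSO wells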;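 further: higher means less YB-1 transcript or more CDIP transcript relative to DMSO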
Large screens that a line does not name were inactive.

CC1(C)CC[C@@]2(C(=O)O[C@@H]3O[C@H](CO)[C@@H](O)[C@H](O)[C@H]3O)C(C1)C1=CCC3[C@@]4(C)CC[C@@H](O[C@@H]5O[C@H](CO)[C@@H](O)[C@H](O)[C@H]5O[C@@H]5O[C@H](CO)[C@@H](O)[C@H](O)[C@H]5O)C(C)(C)C4CC[C@@]3(C)[C@]1(C)C[C@H]2O (some centres not stated)	none
O=C(/C=C/Oc1ccc(Cl)cc1)c1ccc(Br)cc1	NOMO-1 viab 117.4, ROS inducer inconclusive
COc1ccc(CN(C)C[C@H]2Oc3ccc(NC(=O)Nc4cccc5ccccc45)cc3C(=O)N([C@H](C)CO)C[C@H]2C)cc1	none (no result: PD-1 reverse act)
CC(/C=C/C1(O)C(C)CC(O)CC1(C)C)OC1OC(CO)C(O)C(O)C1O (configuration not stated)	none (no result: MITF inhib, PD-1 reverse act, NOMO-1 viab)
C[C@@H]1CN([C@H](C)CO)C(=O)c2cccc(NC(=O)Nc3ccc(C(F)(F)F)cc3)c2O[C@@H]1CN(C)C(=O)NC1CCCCC1	NOMO-1 viab 117.1
O=C(c1ccc(CSc2cccc3cccnc23)cc1)N1CCOCC1	none (no result: MITF inhib, PD-1 reverse act, NOMO-1 viab, YB-1 expr inh)
COc1ccccc1NC(=O)c1ccccc1NC(=O)COc1ccccc1C	none (no result: YB-1 expr inh)
Cc1noc(C)c1CSc1nc2[nH]ncc2c(=O)n1-c1ccccc1	NOMO-1 viab 108.3 (no result: PD-1 reverse act, ROS inducer, YB-1 expr inh)
C[C@H]1CN([C@@H](C)CO)C(=O)Cc2cc(NS(=O)(=O)c3ccccc3)ccc2O[C@H]1CN(C)Cc1ccc(-c2ccccc2)cc1	none
C[C@@H]1CN([C@H](C)CO)C(=O)Cc2cc(NC(=O)Nc3ccc4c(c3)OCO4)ccc2O[C@@H]1CN(C)Cc1ccc(Cl)c(Cl)c1	NOMO-1 viab 108
CN(C)S(=O)(=O)c1ccc(C(=O)Nc2nc3c(s2)CCc2ccccc2-3)cc1	NOMO-1 viab 113.4
C=CCN(CC=C)c1nc(-c2ccccc2)nc2ccccc12	none (no result: MITF inhib, PD-1 reverse act, NOMO-1 viab, YB-1 expr inh)
C[C@@H]1CCCCO[C@@H](CN(C)Cc2ccncc2)[C@@H](C)CN([C@H](C)CO)C(=O)c2cc(NS(=O)(=O)c3ccc(Cl)cc3)ccc2O1	none
CNC[C@@H]1Oc2ccc(NC(=O)NC(C)C)cc2CC(=O)N([C@H](C)CO)C[C@@H]1C	ROS inducer 127
C[C@@H]1CCCCO[C@@H](CN(C)S(=O)(=O)c2cccs2)[C@@H](C)CN([C@H](C)CO)C(=O)c2cc(NS(=O)(=O)c3ccc(Cl)cc3)ccc2O1	NOMO-1 viab 86.3
O=[N+]([O-])c1nn(-c2ccc(Cl)cc2)n(O)c1=NCc1ccccn1	NOMO-1 viab 112 (no result: ROS inducer, YB-1 expr inh)
C/C=C(\C)C(=O)OC1C(OC(=O)/C=C(/C)CC(=O)O)C2(CO)C(O)CC3(C)C(=CCC4C5(C)CCC(OC6OC(C(=O)O)C(O)C(OC7OC(C)C(O)C(OC8OC(CO)C(O)C(O)C8O)C7O)C6O)C(C)(C)C5CCC43C)C2CC1(C)C (configuration not stated)	MITF inhib 97.7, NOMO-1 viab 122.1
C[C@@H]1CN([C@H](C)CO)C(=O)c2cc(NC(=O)Nc3ccc(C(F)(F)F)cc3)ccc2O[C@@H]1CN(C)C(=O)Nc1ccc(F)cc1	NOMO-1 viab 83.7
C[C@@H]1CN([C@@H](C)CO)C(=O)c2cccc(NC(=O)Nc3ccccc3)c2O[C@H]1CN(C)Cc1ccc(Cl)c(Cl)c1	NOMO-1 viab 102, ROS inducer inconclusive (no result: PD-1 reverse act)
Cc1cc(C(=O)Nc2cccc3c2O[C@H](CN(C)Cc2ccc(C(=O)Nc4ccccc4N)cc2)[C@@H](C)CN([C@H](C)CO)C3=O)n(C)n1	ROS inducer 129.7
C[C@@H]1CCCCO[C@H](CN(C)Cc2ccc(C(F)(F)F)cc2)[C@@H](C)CN([C@H](C)CO)C(=O)c2cc(NS(=O)(=O)c3ccccc3)ccc2O1	NOMO-1 viab 95 (no result: PD-1 reverse act)
CC(C)NC(=O)Nc1ccc2c(c1)CC(=O)N([C@H](C)CO)C[C@H](C)[C@H](CN(C)Cc1ccc(-c3ccccc3)cc1)O2	none
O=C(NO)c1cccc(C(=O)N/N=C/c2ccc(O)c(O)c2)c1	none (no result: MITF inhib, PD-1 reverse act, NOMO-1 viab)
C[C@@H]1CCCCO[C@@H](CN(C)Cc2ccc(C(F)(F)F)cc2)[C@@H](C)CN([C@H](C)CO)C(=O)c2cc(NS(=O)(=O)c3cccs3)ccc2O1	NOMO-1 viab 110
COc1ccc(S(=O)(=O)Nc2ccc3c(c2)CC(=O)N([C@@H](C)CO)C[C@H](C)[C@@H](CN(C)Cc2ccc(Oc4ccccc4)cc2)O3)cc1	none
C[C@H](CO)N1C[C@H](C)[C@H](CN(C)CC2CC2)Oc2ccc(NC(=O)C3CC3)cc2C1=O	none
C[C@@H]1CN([C@@H](C)CO)C(=O)c2cccc(NC(=O)Nc3ccc(C(F)(F)F)cc3)c2O[C@H]1CN(C)C(=O)NC1CCCCC1	none
O=C(Cn1cnc(SCc2ccccc2)n1)Nc1cccc(C(F)(F)F)c1	none (no result: MITF inhib, PD-1 reverse act, NOMO-1 viab, YB-1 expr inh)
C[C@H]1CN([C@@H](C)CO)C(=O)Cc2cc(NC(=O)C3CCCCC3)ccc2O[C@H]1CN(C)Cc1ccc(Oc2ccccc2)cc1	none
C[C@@H]1CCCCO[C@@H](CN(C)Cc2ccc(Cl)c(Cl)c2)[C@@H](C)CN([C@H](C)CO)C(=O)c2cc(NC(=O)Cc3ccccc3)ccc2O1	NOMO-1 viab 102.0, ROS inducer 131.2
C[C@H]1CN([C@@H](C)CO)C(=O)c2cc(NC(=O)Nc3ccc(C(F)(F)F)cc3)ccc2O[C@H]1CN(C)C(=O)Nc1ccc(C(F)(F)F)cc1	NOMO-1 viab 119.6
CC(=O)O[C@@H]1CC[C@@]2(C)C(CC[C@@H](C)[C@]23Cc2c(O)cc4c(c2O3)CNC4=O)C1(C)C (some centres not stated)	none
C[C@@H]1CN([C@H](C)CO)C(=O)Cc2cc(NC(=O)Nc3ccccc3)ccc2O[C@@H]1CN(C)Cc1ccc(Cl)c(Cl)c1	NOMO-1 viab 99
COc1ccc(C(C)C)cc1S(=O)(=O)Nc1ccccn1	none (no result: YB-1 expr inh)
COc1ccc(Cl)cc1NC(=O)CN1C(=O)c2ccccc2S1(=O)=O	none (no result: PD-1 reverse act, ROS inducer, YB-1 expr inh)
C[C@@H]1CN([C@@H](C)CO)C(=O)c2cccc(NC(=O)c3ccc(-c4nccs4)cc3)c2O[C@H]1CN(C)Cc1ccccc1	NOMO-1 viab 88
O=C(Nc1ccccc1)c1cc([N+](=O)[O-])ccc1Cl	NOMO-1 viab 117.8
C[C@H]1CN([C@@H](C)CO)C(=O)c2cc(NC(=O)Nc3ccc(C(F)(F)F)cc3)ccc2O[C@H]1CN(C)C(=O)NC1CCCCC1	NOMO-1 viab 103.4
C=C1C(=O)O[C@@H]2C[C@H](C)C3C[C@H](O)[C@H](O)[C@@]3(C)C[C@H]12 (some centres not stated)	none (no result: MITF inhib, PD-1 reverse act, NOMO-1 viab)
O=c1cc(N2CCOCC2)oc2c1ccc1ccccc12	none
C[C@@H]1CN([C@@H](C)CO)C(=O)c2cccc(NC(=O)Nc3ccc4c(c3)OCO4)c2O[C@H]1CN(C)CC1CCCCC1	NOMO-1 viab 83 (no result: PD-1 reverse act)
COc1ccc(Br)cc1/C=N/NC(=O)c1ccccn1	none (no result: MITF inhib, PD-1 reverse act, NOMO-1 viab)
COC(=O)C(CC(C)C)NS(=O)(=O)c1ccc(-c2nnc(SC)n2C)s1 (configuration not stated)	NOMO-1 viab 119
CCOc1ccc(S(=O)(=O)N(CC(=O)NCc2ccccc2)c2ccccc2)cc1	none (no result: MITF inhib, PD-1 reverse act, NOMO-1 viab, YB-1 expr inh)
CCOc1ccccc1C(=O)NCCc1cn2ccc(C)cc2n1	none (no result: MITF inhib, PD-1 reverse act, NOMO-1 viab, YB-1 expr inh)
C[C@@H]1CN([C@H](C)CO)C(=O)Cc2cc(NC(=O)Nc3ccc(C(F)(F)F)cc3)ccc2O[C@@H]1CN(C)Cc1ccc(-c2ccccc2)cc1	NOMO-1 viab 114
C/C=C1/C(=O)O[C@]2(C)C[C@@H]3OC(=O)C(COC)[C@]34O[C@@]12CC[C@@](C)(O)CC4=O (some centres not stated)	none (no result: MITF inhib, PD-1 reverse act, NOMO-1 viab)
Cc1noc(C)c1NC(=O)Nc1ccc2c(c1)CC(=O)N([C@@H](C)CO)C[C@H](C)[C@H](CN(C)Cc1ccc(Oc3ccccc3)cc1)O2	NOMO-1 viab 100
CCCC(NS(=O)(=O)c1ccc(C)cc1)C(=O)O (configuration not stated)	none (no result: PD-1 reverse act, ROS inducer, YB-1 expr inh)
C[C@H](CO)N1C[C@H](C)[C@@H](CN(C)Cc2ccc(-c3ccccc3)cc2)Oc2ccc(NC(=O)C3CCCCC3)cc2C1=O	ROS inducer 104
CC(C)NC(=O)Nc1ccc2c(c1)C(=O)N([C@@H](C)CO)C[C@@H](C)[C@@H](CN(C)Cc1ccc(C(=O)O)cc1)O2	none
